Most compounds without a hit are left out; they make up all but 10% or so of the library.
Sfp PPTase inh: blocks B. subtilis Sfp PPTase activity. Potency, µM, inactives show largest response in the series, negative = inhibition, actives largely listed as inhibitors. Biochemical Sfp PPTase activity, qHTS. AID 1490. Q9F4F7. actives 3.5% (n = 310,000);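 further: the enzyme is Sfp with the accession as filed and its product quenches rhodamine fluorescence; potency means the concentration at half of the fitted maximal effect; 0% = enzyme reaction without inhibitor and -100% = no enzyme wells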
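Reaction rates are the 30-min fluorescence difference (ex 525, em 598 nm) in wells containing 15 nM Sfp, 5 uM rhodamine-CoA and 12.5 uM BHQ-2-YbbR at pH 7.6 with 10 mM MgCl2.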
PLK1 PBD inh: blocks phosphopeptide binding to human PLK1 polo-box domain; Plk1 PBD binding of FITC phosphopeptide, fluorescence polarization; Potency, µM, for the others: max response, negative = inhibition, usual class: inhibitors; actives 2.8% (n = 360,000); further: potency means the concentration at half of the fitted maximal effect; series mostly up to about 57 µM; nearly all actives have a fitted effect of over 65% in size
CCT chaperon mod: changes cytosolic chaperonin activity. purified chaperonin ATPase assay, HTRF ADP detection, 30 min. activity change, % (test concentration not listed), hits read low. actives 0.3% (n = 360,000). AID 651819; in the data active means activity change below about -30%
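Nucleotide hydrolysis assay: TRiC at 20–40 nM final (set by batch activity) with 10 uM ATP, 30 min at 37 °C, in presence of 76 uM compound. Detection by competitive ADP HTRF, 30 min ambient.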
G9a inh: blocks human histone lysine methyltransferase G9a. G9a H3K9 monomethylation, AlphaScreen, 2 h. Potency, µM (top dose mostly 102 µM), without a hit: at the top dose activity, negative = inhibition, most hits filed as inhibitors. actives 8.8% (n = 350,000). Q96KQ7; further: potency means the concentration at half of the fitted maximal effect; nearly all actives have a fitted effect of over 75% in size
Target sequence (Q96KQ7 913-1193 limits assumed): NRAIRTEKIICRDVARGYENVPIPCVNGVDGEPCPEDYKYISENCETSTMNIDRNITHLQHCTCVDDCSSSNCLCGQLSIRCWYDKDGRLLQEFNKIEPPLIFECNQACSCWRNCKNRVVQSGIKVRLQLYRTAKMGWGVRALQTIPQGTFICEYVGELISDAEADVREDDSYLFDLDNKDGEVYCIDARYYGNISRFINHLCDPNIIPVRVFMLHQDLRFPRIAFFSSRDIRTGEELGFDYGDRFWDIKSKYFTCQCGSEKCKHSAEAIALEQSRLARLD
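G9a (20 nM) preincubated 15 min RT with compounds, then 500 nM biotinylated H3K9 peptide and 20 uM SAM added; 2 h RT reaction. Monomethyl-H3K9 product detected by AlphaScreen with anti-H3K9me1 antibody, streptavidin donor and anti-rabbit IgG acceptor beads.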
MmCpn inh: M. maripaludis TRiC chaperonin inhibition. Potency, µM (titrated, usually from 76.9 µM), for inactives: at the top dose activity, negative = inhibition, hits mostly inhibitors. actives 0.031% (n = 330,000). purified Mm-Cpn ATPase, ADP Transcreener TR-FRET. AID 504842; further: potency means the concentration at half of the fitted maximal effect; nearly all actives have a fitted effect of over 80% in size
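Purified archaeal chaperonin (25 nM final) was preincubated with compound for 10 min at 37°C, then ATP (10 uM final) was added for 30 min at 37°C in Tris pH 7.4/KCl/MgCl2/DTT buffer. ADP was quantified by HTRF Transcreener TR-FRET.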
VDR inh: vitamin D3 receptor (human) inhibition; VDR-SRC2-3 peptide fluorescence polarization, 2 h; Potency, µM, for the others: max response, negative = inhibition, hits mostly inhibitors; actives 0.93% (n = 400,000); further: potency means the concentration at half of the fitted maximal effect
Target sequence (P11473 whole entry, looked up): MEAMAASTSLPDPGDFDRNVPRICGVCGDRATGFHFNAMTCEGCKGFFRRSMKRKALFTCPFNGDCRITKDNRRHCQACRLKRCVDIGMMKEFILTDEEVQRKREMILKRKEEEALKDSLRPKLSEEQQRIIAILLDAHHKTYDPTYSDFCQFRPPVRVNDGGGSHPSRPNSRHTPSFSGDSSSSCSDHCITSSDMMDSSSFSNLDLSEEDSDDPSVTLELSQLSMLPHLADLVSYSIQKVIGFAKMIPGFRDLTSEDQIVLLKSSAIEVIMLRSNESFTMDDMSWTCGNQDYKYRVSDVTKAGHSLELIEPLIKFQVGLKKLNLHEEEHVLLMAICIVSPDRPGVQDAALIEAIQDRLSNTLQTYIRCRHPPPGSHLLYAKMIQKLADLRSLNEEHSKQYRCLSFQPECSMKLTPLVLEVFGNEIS
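Reagent solutions, kept cold and dark, are dispensed first; compounds are then pinned in at 23 nl, plates briefly spun, and incubated 2 h at ambient temperature. Inhibition of VDR–SRC2-3 peptide binding is read by fluorescence polarization.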
Numbers without * were called inactive; ! = not confirmed by another sample; [ ] = dose if it differs, or a comment. Unless noted, the call rests on the fitted dose curve; in most records, active means well fitted curve in the direction sought with a large enough effect; inconclusive means small, poorly fitted or top-dose-only effect, or another doubt; inactive means no such curve, though single readings can be large; an effect the other way counts as inactive or inconclusive. Unless noted, on the % scale 0 is the no-effect control and ±100 the full control effect.

What do the screens show for `CCCn1c(SCC(=O)N2c3ccc(F)cc3CCC2C)nnc1-c1ccccn1` (stereo unspecified)?
Sfp PPTase inh: -7%; PLK1 PBD inh: 30µM*; CCT chaperon mod: -2; G9a inh: -12%[59 µM]; MmCpn inh: 0%; VDR inh: inconclusive

What do the screens show for `Cn1c(=O)[nH]c(=O)c2c1nc(N1CCCCC1)n2CCCSc1nnnn1-c1ccccc1`?
Sfp PPTase inh: -3%; PLK1 PBD inh: -8%; CCT chaperon mod: 0; G9a inh: -47%[59 µM]; MmCpn inh: 0%; VDR inh: -6%

What do the screens show for `CCN1CCN(C(=S)c2ccc(SC)cc2)CC1`?
Sfp PPTase inh: 28µM*; PLK1 PBD inh: 19µM*; CCT chaperon mod: -2; G9a inh: 40µM*; MmCpn inh: -2%; VDR inh: inconclusive

What do the screens show for `Cc1ccsc1C1C(C#N)=C(N)OC2=C1C(=O)CCC2` (stereo unspecified)?
Sfp PPTase inh: 56µM*; PLK1 PBD inh: inconclusive; CCT chaperon mod: -1; G9a inh: 23%; MmCpn inh: 0%; VDR inh: 16%

What do the screens show for `O=C(NC(=S)N1CCCc2ccccc21)c1ccc(Br)cc1`?
Sfp PPTase inh: 45µM*; PLK1 PBD inh: inconclusive; CCT chaperon mod: 0; G9a inh: 45µM*; MmCpn inh: -1%; VDR inh: -20%

How did CCc1ccc(-c2cc(C)no2)cc1S(=O)(=O)N1CC(=O)Nc2ccccc21 do in these assays?
Sfp PPTase inh: 17%; PLK1 PBD inh: 3%; CCT chaperon mod: -1; G9a inh: -6%; MmCpn inh: 2%; VDR inh: -9%

Results for CCCN(c1c(C)n(C)n(-c2ccccc2)c1=O)S(=O)(=O)c1ccc(C)cc1 ?
G9a inh: -17%[59 µM]; VDR inh: 9%

Results for COc1ccccc1C(=O)C1CCCN(C(=O)c2ccccc2C(C)=O)C1 (stereo unspecified) ?
Sfp PPTase inh: 12%; PLK1 PBD inh: 1%; CCT chaperon mod: -1; G9a inh: -9%[12.7 µM]; MmCpn inh: 1%; VDR inh: 4%

How did COC(C(=O)N/N=C(\C)c1ccc(O)cc1)c1ccccc1 (stereo unspecified) do in these assays?
Sfp PPTase inh: -2%; PLK1 PBD inh: -4%; CCT chaperon mod: 0; G9a inh: 9%[59 µM]; MmCpn inh: 1%; VDR inh: -1%

How did CN(C)c1ccc(-n2c(CCC(=O)O)ccc2-c2ccccc2)cc1 do in these assays?
G9a inh: 11µM*; VDR inh: inconclusive

What do the screens show for `O=C1OC(c2ccc(F)cc2)=N/C1=C\c1ccc(Br)o1`?
Sfp PPTase inh: -12%; PLK1 PBD inh: -14%; CCT chaperon mod: 1; G9a inh: 50µM*; MmCpn inh: -2%; VDR inh: -1%

What do the screens show for `Cc1nc2ccc(NC(=O)CCS(=O)(=O)c3ccc(Cl)cc3)cc2s1`?
Sfp PPTase inh: -8%; PLK1 PBD inh: 17µM*; CCT chaperon mod: -17; G9a inh: 4%[59 µM]; MmCpn inh: 5%; VDR inh: inconclusive

What do the screens show for `O=C(NC1CCCC1)C(c1ccncc1)N(Cc1cccs1)C(=O)c1csnn1` (stereo unspecified)?
Sfp PPTase inh: 20µM*; PLK1 PBD inh: -22%; CCT chaperon mod: -1; G9a inh: inconclusive; MmCpn inh: -3%; VDR inh: -14%

How did CCOc1ccc(-c2nc(Cn3c(=O)cc(-c4ccccc4)c4c(C)nn(C)c43)c(C)o2)cc1 do in these assays?
G9a inh: -2%[59 µM]; VDR inh: 7%

How did CCc1cccc(NC(=O)CCS(=O)(=O)c2cc3c4c(c2)CCN4C(=O)CC3)c1 do in these assays?
G9a inh: inconclusive; VDR inh: 2%

Results for CN1CCN(CC#CCC(O)(c2ccccc2)C2CCCC2)CC1 (stereo unspecified) ?
Sfp PPTase inh: 3%; PLK1 PBD inh: -11%; CCT chaperon mod: -7; G9a inh: 8.9µM*; MmCpn inh: -1%; VDR inh: -11%

What do the screens show for `CC(=O)Nc1ccc(S(=O)(=O)NCC(=O)NNC(=O)COc2ccccc2Cl)cc1`?
PLK1 PBD inh: 19µM*; CCT chaperon mod: 1; G9a inh: inconclusive; MmCpn inh: 0%; VDR inh: -27%

What do the screens show for `C=CCn1c(C)cc(-c2csc(NCC)n2)c1C`?
Sfp PPTase inh: inconclusive; PLK1 PBD inh: inconclusive; CCT chaperon mod: 1; G9a inh: 16µM*; MmCpn inh: -2%; VDR inh: 108%

Results for COc1ccc(NC(=O)c2cc(-c3ccco3)nc3ccccc23)cn1 ?
PLK1 PBD inh: inconclusive; CCT chaperon mod: 2; G9a inh: 11%[0.501 µM]; MmCpn inh: 1%; VDR inh: inconclusive

How did CN1CCC(OC(=O)c2cc3cc(Cl)cc(Cl)c3oc2=O)CC1 do in these assays?
Sfp PPTase inh: 22%; PLK1 PBD inh: -18%; CCT chaperon mod: 1; G9a inh: inconclusive; MmCpn inh: 3%; VDR inh: -1%

Results for O=C(Nc1cccc(-c2nc3ccccc3o2)c1)C(F)(F)F ?
G9a inh: 3%[59 µM]; VDR inh: -3%

How did COc1ccc(-n2c(=O)c(-c3cccs3)nc3cnc(Oc4ccccc4)nc32)cc1 do in these assays?
Sfp PPTase inh: -27%; G9a inh: 1%[12.7 µM]; VDR inh: -4%

How did C=CCCC(=O)Nc1nc(C)c(-c2csc(Nc3cc(OC)ccc3OC)n2)s1 do in these assays?
Sfp PPTase inh: 1%; PLK1 PBD inh: -17%; CCT chaperon mod: -1; G9a inh: 10µM*; MmCpn inh: -12%; VDR inh: -16%

Results for COc1ccc(/C=C/C(=O)Nc2c(C(=O)O)[nH]c3ccccc23)cc1OC ?
Sfp PPTase inh: 10%; PLK1 PBD inh: 27µM*; CCT chaperon mod: -1; G9a inh: -40%[59 µM]; MmCpn inh: -4%; VDR inh: inconclusive

What do the screens show for `CCn1c(=O)[nH]c2ccccc21`?
Sfp PPTase inh: 5%; VDR inh: 9%

How did C=CCC(C)(O)c1ccccc1 (stereo unspecified) do in these assays?
Sfp PPTase inh: -4%; VDR inh: 6%

How did c1ccc(CN2CCN(c3nc4ccccc4n4cnnc34)CC2)cc1 do in these assays?
Sfp PPTase inh: -3%; PLK1 PBD inh: -11%; CCT chaperon mod: 0; G9a inh: 50µM*; MmCpn inh: 2%; VDR inh: -16%

Results for CC(SCc1cc(=O)n2c([nH]c3ccccc32)c1C#N)C(=O)O (stereo unspecified) ?
Sfp PPTase inh: -4%; PLK1 PBD inh: 13µM*; CCT chaperon mod: -3; G9a inh: inconclusive; MmCpn inh: 1%; VDR inh: 79µM*

What do the screens show for `Cc1cccc(-c2noc(-c3cccnc3NCc3ccccc3Cl)n2)c1`?
G9a inh: -45%[59 µM]; VDR inh: 0%

Screens: PubChem, National Center for Advancing Translational Sciences (NCATS)
